Inconclusive results are not listed. Activity calls are given as the source filed them. Calls come from the whole dose curve; as a rule, active = well fitted activation curve with a large enough effect in the repeat runs; inconclusive = weak or mixed curves; inactive = no such curve, though single readings can be large or run the other way.

The nature of this experiment: qHTS assay for small molecules that induce genotoxicity in human embryonic kidney cells expressing luciferase-tagged ATAD5 (AID 651632). Note: nearly all actives have a fitted effect of over 15% in size. The settings on record: HEK293T ATAD5-luciferase induction, 16 h; series mostly up to 83.3 µM. The source says: U.S. Tox21 Program National Center for Advancing Translational Sciences [NCATS] NIH Chemical Genomics Center [NCGC] U.S. Environmental Protection Agency [EPA] National Institutes of Environmental Health Sciences [NIEHS] National Toxicology Program [NTP] U.S. Food and Drug Administration [FDA] Tox21 Assay Overview: As cancer cells divide rapidly and during every cell division they need to duplicate their genome by DNA replication. The failure to do so results in the cancer cell death. Based on this concept, many chemotherapeutic agents were developed but have limitations such as low efficacy and severe side effects etc. A new cell based assay was developed to find the compounds that effectively block DNA replication either by directly damaging DNA or by inhibiting other cellular mechanisms. Enhanced Level of Genome Instability Gene 1 (ELG1; human ATAD5) protein levels increase in response to various types of DNA damage. Using a luciferase reporter-gene tagged with ATAD5, a cell-based assay [developed by Kyungjae Myung, NHGRI, NIH] was used to measure the induction of ATAD5 in human embryonic kidney cells (HEK293T). So, increase in luciferase activity can be used to identify the compounds that cause genetic stress.
Tox21 Assay Protocol Summary: For genotoxicity screening, 2,000 cells in 5 uL/well were dispensed into white, solid-bottom 1536-well plates using a Multidrop Combi (Thermo Scientific) dispenser. Following transfer of 23 nL compound or DMSO vehicle by a pin tool, the plates were incubated 16 hr at 37C and 5% CO2. 5 ul Amplite (AAT Bioquest, Inc.) was then added to each plate and following 30 min incubation at room temperature, luciferase activity was quantified on a ViewLux CCD-based plate reader.
A general note: Quantitative high-throughput screening tests each substance at several concentrations.
As for `O=C(O)c1cc(C(=O)O)cc(S(=O)(=O)O)c1`, the outcome was inactive.

As for `CCC(O)OC(O)CC` (stereo not given), the molecule was classed as inactive.

For the molecule `CC(=O)CC(=O)Nc1ccccc1C`, the result was inactive.

Regarding `C[C@H]1C[C@H]2[C@@H]3CCC4=CC(=O)C=C[C@]4(C)[C@@]3(F)[C@@H](O)C[C@]2(C)[C@@]1(O)C(=O)CO`, the outcome was inactive.

For the molecule `CC(C)(C)[C@@H](O)[C@@H](Cc1ccc(Cl)cc1)n1cncn1`, the call was inactive.

`O=[N+]([O-])c1ccc(/C=C/c2ccc([N+](=O)[O-])cc2S(=O)(=O)O)c(S(=O)(=O)O)c1`: the molecule was called inactive.

In the case of `CC(c1cc2ccccc2s1)N(O)C(N)=O` (stereo not given), the molecule was classed as inactive.

With `O=C(Oc1ccccc1)c1ccccc1`, the molecule was classed as inactive.

As for `CCCCN(CCCC)CCCC`, the result was inactive.

Take `C#CCN(C)Cc1ccccc1`: the molecule was called inactive.

As for `c1ccc2scnc2c1`, the molecule was called inactive.

Take `CC(C)CC(=O)CC(C)C`: the molecule was called inactive.

On to `O=C1CCC(N2C(=O)c3ccccc3C2=O)C(=O)N1` (stereo not given), for which the molecule was classed as inactive.

As to `C=CCNC(N)=S`, the call was inactive.

For `CCCCCC(N)=O`, the molecule was called inactive.

With `Cc1cccnc1`, the result was inactive.

Take `C[Si](O[Si](C)(C)C)O[Si](C)(C)C`: the molecule was called inactive.

`CCc1ccc(CCOc2ccc(CC3SC(=O)NC3=O)cc2)nc1` (stereo not given): the outcome was inactive.

On to `CSCCC=O`, for which the result was inactive.

Take `CCCCCCCCCCCCCCCO`: the outcome was inactive.

Regarding `ON=C1CCCCC1`, the result was inactive.

Regarding `Oc1cccc2ccccc12`, the molecule was called inactive.

Turning to `C=C(C)C(=O)O[C@H]1C[C@@H]2CC[C@@]1(C)C2(C)C`, the call was inactive.

For `CCCCCC/C(C=O)=C\c1ccccc1`, the molecule was classed as inactive.

As for `CC(=O)c1ccccc1`, the molecule was called inactive.

Turning to `CCCC(C)=O`, the outcome was inactive.

Turning to `O=C(O)CC(C(=O)O)C(CC(=O)O)C(=O)O` (stereo not given), the molecule was called inactive.

For the molecule `CCC(O)OCCCOC` (stereo not given), the molecule was called inactive.

Turning to `OCc1cccnc1`, the result was inactive.

With `CCN(CC)c1ccc(C(=O)c2ccccc2C(=O)O)c(O)c1`, the outcome was inactive.

Take `Nc1ccccc1[N+](=O)[O-]`: the call was inactive.

Regarding `CCc1cccc(C)c1N`, the result was inactive.

With `O=C(O)c1ccccc1C(c1ccc(O)cc1)c1ccc(O)cc1`, the molecule was classed as inactive.

For `COc1cc(Cc2cnc(N)nc2N)cc(OC)c1OC`, the molecule was classed as inactive.

Consider `CCCCCCOCCO`, for which the molecule was classed as inactive.

As to `COc1ccc(NC(C)=O)cc1N`, the result was inactive.

Turning to `FC(F)(F)c1ccc(Cl)c(Cl)c1`, the result was inactive.

With `CC(C)c1ccc(S(=O)(=O)O)cc1`, the molecule was called inactive.

For the molecule `CCOC(=O)NNc1nncc2ccccc12`, the call was inactive.

Turning to `Nc1cc([N+](=O)[O-])ccc1O`, the outcome was inactive.

For the origin of these results see PubChem BioAssay (Tox21).
